Assay outcomes deposited in PubChem by National Center for Advancing Translational Sciences (NCATS).
The list is not random: actives were taken first. Their share in the collection is about 5.5%.
Sfp inh = qHTS Assay for Inhibitors of Bacillus subtilis Sfp phosphopantetheinyl transferase (PPTase); Biochemical Sfp PPTase activity, qHTS; 3.5% of 310,000 active; AID 1490, 2009; Potency, µM, without a hit: largest response in the series, negative = inhibition, most hits filed as inhibitors; 4'-phosphopantetheinyl transferase ffp (Bacillus subtilis), Q9F4F7;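 further: the enzyme is Sfp with the accession as filed and its product quenches rhodamine fluorescence; potency means the concentration at half of the fitted maximal effect; 0% = enzyme reaction without inhibitor and -100% = no enzyme wells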
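Reaction rates are the 30-min fluorescence difference (ex 525, em 598 nm) in wells containing 15 nM Sfp, 5 uM rhodamine-CoA and 12.5 uM BHQ-2-YbbR at pH 7.6 with 10 mM MgCl2.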
Giardia killer = Small Molecules that selectively kill Giardia lamblia: qHTS | 0.15% of 340,000 active | Giardia lamblia trophozoite viability | activity change, % at 7.66 µM, hits read low; in the data active means activity change below about -80%; inconclusive means between about -30% and that limit;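 further: parasites exposed to compound for two days anaerobically before the ATP read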
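Killing of trophozoites was scored by loss of ATP luminescence after a 48 hrs anaerobic exposure to compounds at 37 deg C, using 100 cells per well.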
ELG1 DNA repair = qHTS screen for small molecules that inhibit ELG1-dependent DNA repair in human embryonic kidney (HEK293T) cells expressing luciferase-tagged ELG1; HEK293T ELG1-luciferase reporter, luminescence, 16 h; DNA damage induced by 5-fluorouridine; Potency, µM (highest dose often 46.1 µM), for inactives: at the top dose activity change, negative = inhibition, usual class: inhibitors; 2.3% of 330,000 active; AID 504467, 2011; further: potency means the concentration at half of the fitted maximal effect; nearly all actives have a fitted effect of over 55% in size
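Luminescence from the luciferase reporter, measured 30 min after ONE-Glo reagent at room temperature, was the read-out. Beforehand, 2,000 cells per well were exposed for 16 hr at 37 °C to 5-fluorouridine together with compound or vehicle.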
FBPA coupling cs = qHTS Assay for Inhibitors of Fructose-1,6-bisphosphate Aldolase from Giardia Lamblia: Coupling assay counterscreen. 0.67% of 290,000 active. AID 2472, 2010. activity change, negative = inhibition, % at 58.2 µM, hits read low. coupling enzyme system counterscreen, AmpLite Red fluorescence; in the data active means activity change below about -30%
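Activity here indicates interference with the coupling reaction, not aldolase inhibition. Compounds at 57.5 uM final met coupling enzymes for 10 min at RT; substrate and AmpLite Red detection followed, with a 525/598 nm fluorescence read after 20 min.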
Numbers without * were called inactive; ! = a repeat was not active. Unless noted, the call rests on the fitted dose curve; in most records, active means well fitted curve in the direction sought with a large enough effect; inconclusive means small, poorly fitted or top-dose-only effect, or another doubt; inactive means no such curve, though single readings can be large; an effect the other way counts as inactive or inconclusive. Unless noted, on the % scale 0 is the no-effect control and ±100 the full control effect.

Screening O=C1c2ccccc2C(=O)N1CCCc1cn(C[C@H]2CC[C@H](Cn3cc(CCCN4C(=O)c5ccccc5C4=O)nn3)O2)nn1 returned Giardia killer 5 and ELG1 DNA repair 8.2µM*.
Cc1ccc(NC(=O)C2CCCN(S(=O)(=O)c3ccc4[nH]c(=O)ccc4c3)C2)c(C)c1 (configuration not stated) was read as Sfp inh 1%, Giardia killer -2, ELG1 DNA repair -2% and FBPA coupling cs 5.
CC(=O)c1ccc(N2CCN(C(=O)C3CCN(S(=O)(=O)Cc4ccccc4)CC3)CC2)cc1 was read as Sfp inh -23%, Giardia killer 7, ELG1 DNA repair 18µM* and FBPA coupling cs 4.
For O=C1NC(=S)S/C1=C\c1cc2ccccc2nc1N1CCCCC1 the results were Sfp inh 5%, Giardia killer -10, ELG1 DNA repair 16µM* and FBPA coupling cs 14.
COc1ccc(C2CC(=O)c3cnn(-c4nc(C)cc(C)n4)c3C2)cc1 (configuration not stated) was read as Sfp inh 6%, Giardia killer -14, ELG1 DNA repair inconclusive and FBPA coupling cs 4.
For CC(C)OC(=O)CC1C(=O)NCCN1C(=S)NC(=O)c1ccccc1 (configuration not stated) the results were Sfp inh 18µM*, Giardia killer 4, ELG1 DNA repair 0% and FBPA coupling cs -14.
Screening COc1ccc(CN(C)C(C)C(=O)Nc2ccc(S(=O)(=O)N3CCCCC3)cc2)cc1F (configuration not stated) returned Giardia killer -9 and ELG1 DNA repair inconclusive.
For Cc1cc(N2CCN(C)CC2)nc2ccc(NC(=S)N3CCN(c4cccc(Cl)c4)CC3)cc12 the results were Sfp inh 17%, Giardia killer -81*, ELG1 DNA repair 6% and FBPA coupling cs 2.
Screening O=C(c1c(O)c2ccc(Cl)cc2[nH]c1=O)C1CC1 returned Sfp inh 45µM*! and FBPA coupling cs 0.
`CN(C(=O)c1cccc(NC(=O)Cc2ccc(NC(=O)C3CCCN(C(=O)c4ccccc4)C3)cc2)c1)C1CCCC1` (configuration not stated) gave Giardia killer -4.
For COc1ccc2c(c1)O[C@@H](c1ccc3c(c1)OCO3)[C@H](OC(=O)NS(=O)(=O)c1ccc(C)cc1)C2=O the results were Sfp inh 1% and FBPA coupling cs 5.
`COc1ccc(NC(=O)CN(C)C(=O)Cc2ccc(S(=O)(=O)N3CCOCC3)s2)cc1` gave Giardia killer -9 and ELG1 DNA repair 25%.
CC(Oc1ccc2c(c1)c1ccnc3c4ccccc4c(=O)n2c13)C(=O)NCCN1CCOCC1 (configuration not stated) was read as Sfp inh 24%, Giardia killer 12, ELG1 DNA repair inconclusive and FBPA coupling cs -2.
`CC1CCN(c2ccc3c(c2)S(=O)(=O)c2cccc(C(=O)NC[C@@H]4CCCO4)c2C3=O)CC1` gave Giardia killer -17 and ELG1 DNA repair -22%.
Screening Cc1ccc(CC(=O)Nc2ncc([N+](=O)[O-])s2)cc1 returned Sfp inh 6%, Giardia killer -91*, ELG1 DNA repair inconclusive and FBPA coupling cs 8.
`CC(C)C(=O)N(c1cc2sc(=O)oc2c2ccccc12)S(=O)(=O)c1cccs1` gave Sfp inh 10µM*, Giardia killer 7, ELG1 DNA repair -3% and FBPA coupling cs -16.
CC1=C(C(N)=O)C(c2ccc(Cl)cc2Cl)n2ncnc2N1 (configuration not stated) was read as Sfp inh 1%, Giardia killer 1, ELG1 DNA repair -2% and FBPA coupling cs 5.
FC(F)(F)c1ccccc1-c1cncnc1NCc1cccnc1 was read as Sfp inh 2% and FBPA coupling cs 6.
Screening COc1ccc([C@H]2C(C(=O)O)=C[C@@H](CC3CCCC3)N2S(=O)(=O)c2ccc(C)cc2)cc1OC returned Giardia killer 2 and ELG1 DNA repair 2%.
Screening CCOCC(=O)Nc1nc2ccccc2s1 returned Sfp inh 50µM*, Giardia killer -15, ELG1 DNA repair inconclusive and FBPA coupling cs 0.
Cc1ccc(NC(=O)Cc2nc(-c3c[nH]c(C(=O)N4CCCC4)c3)cs2)c(C)c1 was read as Giardia killer 5 and ELG1 DNA repair 16µM*.
`COc1ccc(NC(=O)C2CC(=O)n3ncnc3N2)cc1` (configuration not stated) gave Sfp inh 18%, Giardia killer -11, ELG1 DNA repair -6% and FBPA coupling cs 2.
Screening COc1ccccc1N1CCN(C(=O)c2ccc(CSc3ccccc3)cc2)CC1 returned Sfp inh -1%, Giardia killer -8, ELG1 DNA repair 23µM* and FBPA coupling cs 3.
Screening CCN(CC)C(=O)N1CCC(NC(=O)c2ccc(C(C)(C)C)cc2)CC1 returned Sfp inh 17%, Giardia killer -2, ELG1 DNA repair 21µM* and FBPA coupling cs -2.
For Cc1ccnn1CCC(=O)N1CCCC(Nc2ccc(F)c(F)c2)C1 (configuration not stated) the results were Sfp inh 4%, Giardia killer 15, ELG1 DNA repair 7% and FBPA coupling cs 0.
Screening COc1ccc(/C(O)=C2/C(=O)C(=O)N(CCN(C)C)C2c2ccccn2)cc1OC (configuration not stated) returned Sfp inh inconclusive, Giardia killer -4, ELG1 DNA repair 15% and FBPA coupling cs -13.
Screening O=C(O)c1ccccc1C(=O)c1cccc2c(Br)cccc12 returned Giardia killer -4.
CC(C)CN(C(=O)Cn1ccccc1=O)C1CCS(=O)(=O)C1 (configuration not stated) was read as Giardia killer -2 and ELG1 DNA repair inconclusive.
`COc1ccc(N2CCN(c3c(S(=O)(=O)c4ccccc4)cnc4ccc(OC)cc34)CC2)cc1` gave Sfp inh 12%, Giardia killer 29, ELG1 DNA repair 18µM* and FBPA coupling cs 0.
For CCc1nc(Nc2ccc(OC)cc2OC)c2oc3ccccc3c2n1 the results were Sfp inh -12%, Giardia killer 9, ELG1 DNA repair -24% and FBPA coupling cs 0.
Screening O=S(=O)(NNc1cccc(Cl)n1)c1ccc(Cl)cc1 returned Sfp inh 40µM*, Giardia killer -6, ELG1 DNA repair -11% and FBPA coupling cs -9.
`CCOC(=O)C1(Cc2ccccc2C)CCCN(C(=O)c2ccc3nccnc3c2)C1` (configuration not stated) gave Sfp inh 0%, Giardia killer -17, ELG1 DNA repair 23µM* and FBPA coupling cs 1.
COc1cccc(CN=c2c([N+](=O)[O-])nn(-c3ccccc3C)n2O)c1 was read as Sfp inh 23%, Giardia killer -109*, ELG1 DNA repair inconclusive and FBPA coupling cs 2.
